This is a sample that favours compounds with a hit; in the whole collection about 17% have one here.
TGFb inhibitor: qHTS for Inhibitors of TGF-b | HepG2 CAGA-GFP TGF-b/SMAD3 reporter, GFP fluorescence, 18 h; TGF-beta stimulated, 500 pg/mL final | Potency, µM (series often up to 46.1 µM), for inactives: top-dose activity, negative = inhibition, most hits filed as inhibitors | 410,000 tested, 1.2% active; also: % is scaled to controls: 0 for no effect and ±100 for the full control effect; nearly all actives have a fitted effect of over 65% in size
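Cell-based qHTS in HEPG2 carrying a CAGA-GFP Smad reporter; compounds added before 500 pg/mL final TGF-beta, 18 h incubation at 37 degrees C, GFP fluorescence quantified per cell by imaging cytometry.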
HepG2 viability: qHTS for Inhibitors of TGF-b: Cytotox Counterscreen | Potency, µM (doses to about 46.1 µM), without a hit: top-dose activity change, negative = cytotoxicity, most hits filed as cytotoxic | HepG2 CAGA-GFP viability, ATP luminescence, 18 h | 410,000 tested, 0.76% active
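HepG2 CAGA-GFP cells (1000/well, DMEM with 1% FBS) received compound, then TGF-beta at 500 pg/mL final, and were incubated 18 hours at 37 degrees C. Viability was read by CellTiter-Glo luminescence. Media-only wells were set as complete cell-killing and DMSO as no toxicity.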
HT1080NT lethal: qHTS for induction of synthetic lethality in tumor cells producing 2HG: qHTS for the HT-1080-NT fibrosarcoma cell line. HT-1080-NT fibrosarcoma viability, CellTiter-Glo ATP luminescence, 48 h. Potency, µM (highest dose often 46.1 µM), inactives show at the top dose activity, negative = less viability, actives largely listed as cytotoxic. 360,000 tested, 1.6% active. AID 686970, 2013;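 also: NT is the 2HG producing partner of a matched IDH1 knockdown line; 0% = DMSO-treated cells and -100% = media-only wells without cells; nearly all actives have a fitted effect of over 55% in size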
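750 cells/well, RPMI + 5% FBS; 2 h settle, compound pin-transfer, 48 h at 37 degrees C. CellTiter-Glo 10 min RT, luminescence. Normalized to DMSO and media-only wells.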
TDP1 cell noCPT: qHTS for Inhibitors of human tyrosyl-DNA phosphodiesterase 1 (TDP1): qHTS in cells in absence of CPT. DT40 Tdp1-/- hTDP1 cells, no CPT, ATP luminescence, 48 h. Potency, µM (series often up to 46.2 µM), inactives show at the highest dose activity change, negative = growth inhibition, actives largely listed as inhibitors. 420,000 tested, 15% active; also: % is scaled to controls: 0 for no effect and ±100 for the full control effect; nearly all actives have a fitted effect of over 55% in size
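Stably hTDP1-transfected Tdp1-null chicken DT40 cells were treated with library compounds minus camptothecin and grown for at least 48 hr at 37 °C, after which cellular ATP was quantified by luminescence.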
DT40 TDP1 CPT: qHTS for Inhibitors of human tyrosyl-DNA phosphodiesterase 1 (TDP1): qHTS in cells in presence of CPT | chicken DT40 Tdp1-/-;hTDP1 cells + 20 nM CPT, ATP luminescence, 48 h | 420,000 tested, 12% active | Potency, µM (highest dose often 46.2 µM), for the others: at the top dose activity change, negative = growth inhibition, most hits filed as inhibitors; also: % is scaled to controls: 0 for no effect and ±100 for the full control effect; nearly all actives have a fitted effect of over 55% in size
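Chicken DT40 Tdp1-/- cells complemented with human TDP1, 400 cells/well, exposed to compounds plus 20 nM camptothecin for at least 48 h at 37 C; viability read as ATP content by CellTiter-Glo luminescence.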
HT1080 IDH1KD tx: qHTS for induction of synthetic lethality in tumor cells producing 2HG: qHTS for the HT-1080-IDH1KD cell line; Potency, µM (titrated, usually from 46.1 µM), for inactives: at the top dose activity, negative = toxicity, actives largely listed as cytotoxic; HT-1080 IDH1 knockdown viability, ATP luminescence, 48 h; 360,000 tested, 2% active;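 also: 0% = DMSO wells and -100% = cell-free medium wells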
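Cytotoxicity counter-line: IDH1KD HT-1080, 48 h, CellTiter-Glo. Curves classed by r2, magnitude and activity.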
The depositor's hits bear a star. Calls follow the shape of the dose curve; as a rule, active = well fitted curve in the direction sought with a large enough effect; inconclusive = small, poorly fitted or top-dose-only effect, or another doubt; inactive = no such curve, though single readings can be large; an effect the other way counts as inactive or inconclusive. Potency is read from the fitted curve at half-maximal effect.

Screening O=C1Cc2ccccc2C(=O)N1Nc1ccccc1 returned TGFb inhibitor -12%, HepG2 viability 9%, HT1080NT lethal -17%, TDP1 cell noCPT inconclusive, DT40 TDP1 CPT inconclusive and HT1080 IDH1KD tx 18%.
For Cc1nc(NC(=O)CSc2nc(N)cc(N)n2)sc1C the results were TGFb inhibitor 35%, HepG2 viability -4%, HT1080NT lethal 1%, TDP1 cell noCPT -1%, DT40 TDP1 CPT 8% and HT1080 IDH1KD tx -8%.
`Cc1ccc(C(=O)Nc2cc([N+](=O)[O-])ccc2F)s1` gave TGFb inhibitor inconclusive, HepG2 viability 17%, HT1080NT lethal 9%, TDP1 cell noCPT -3%, DT40 TDP1 CPT -3% and HT1080 IDH1KD tx 5%.
For Cc1cccc(CC2SC(N)=NC2=O)c1 (stereo unspecified) the results were TGFb inhibitor 11%, HepG2 viability 2%, HT1080NT lethal 8%, TDP1 cell noCPT 3%, DT40 TDP1 CPT 6% and HT1080 IDH1KD tx 2%.
COc1ccccc1N1CCN(S(=O)(=O)c2c(C)sc3ncn(CC(=O)Nc4ccc(C(F)(F)F)cc4)c(=O)c23)CC1 was read as TGFb inhibitor 0%, HepG2 viability 2%, TDP1 cell noCPT inconclusive and DT40 TDP1 CPT 16µM*.
Screening Cc1cc(NC(=O)c2cccnc2Cl)ccc1NC(=O)c1cc2ccccc2o1 returned TGFb inhibitor 19%, HepG2 viability 4%, HT1080NT lethal -18%, TDP1 cell noCPT 10µM*, DT40 TDP1 CPT 9.2µM* and HT1080 IDH1KD tx -15%.
For CC(=O)OCC(NC(=O)C(C)NC(=O)OC(C)(C)C)C1OC(n2ccc(=O)[nH]c2=O)C(OC(C)=O)C1OC(C)=O (stereo unspecified) the results were TGFb inhibitor -16% and HepG2 viability -8%.
COc1ccccc1Cc1nc2ccccc2nc1SCC(=O)Nc1ccc2c(c1)OCO2 was read as TGFb inhibitor 3%, HepG2 viability 4%, TDP1 cell noCPT -16% and DT40 TDP1 CPT 0%.
`COc1cccc(NC(=O)c2ccccc2-c2nc(-c3ccc(Cl)cc3)no2)c1` gave TGFb inhibitor -3%, HepG2 viability 6%, HT1080NT lethal -6%, TDP1 cell noCPT inconclusive, DT40 TDP1 CPT 3% and HT1080 IDH1KD tx -23%.
`CC(=O)N1c2ccc(S(=O)(=O)NCC3CCC(C(=O)Nc4cccc(F)c4)CC3)cc2CC1C` (stereo unspecified) gave TGFb inhibitor -25%, HepG2 viability -46%, TDP1 cell noCPT 12µM* and DT40 TDP1 CPT 3.3µM*.
`CC(C)(C)c1ccc(C(=O)N2CCN(C(=O)C3CCCCC3)CC2)cc1` gave TGFb inhibitor 0%, HepG2 viability -2%, HT1080NT lethal 5%, TDP1 cell noCPT inconclusive, DT40 TDP1 CPT 15µM* and HT1080 IDH1KD tx 7%.
For COc1cc(F)ccc1CN1CCC(C(=O)Nc2ccc(Oc3ccccc3)nc2)CC1 the results were TGFb inhibitor -23%, HepG2 viability -27%, HT1080NT lethal inconclusive, TDP1 cell noCPT 16µM*, DT40 TDP1 CPT inconclusive and HT1080 IDH1KD tx 21µM*.
For COc1ccc(CCCNC(=O)C2Cc3c(-c4ccc(NC(C)=O)cc4)ccnc3O2)cc1 (stereo unspecified) the results were TGFb inhibitor 15%, HepG2 viability -25%, HT1080NT lethal inconclusive, TDP1 cell noCPT 18µM*, DT40 TDP1 CPT 16µM* and HT1080 IDH1KD tx 16µM*.
`CCOC(=O)[C@@H]1[C@H]2COc3ccccc3[C@@H]2N2C(=O)N(c3cccc(C)c3)C(=O)[C@]12C` gave TGFb inhibitor -6%, HepG2 viability -9%, HT1080NT lethal -4%, TDP1 cell noCPT inconclusive, DT40 TDP1 CPT inconclusive and HT1080 IDH1KD tx 2%.
